Most compounds without a hit are left out; they make up all but 11% or so of the library.
IMPase Li inh: cell-permeable IMPase inhibitors with lithium potentiation; CHO-M1 cells, IP1 TR-FRET (IP-One), carbachol + lithium; Potency, µM (series often up to 59.4 µM), for inactives: at the highest dose activity, negative = IMPase inhibition, usual class: inhibitors; hit rate 0.35% among 210,000; AID 1457;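 note: IP1 builds up when IMPase is blocked and the TR-FRET signal falls; potency is the fitted concentration of half-maximal effect; plate controls were basal vehicle for no effect and high inhibitor control for full effect; nearly all actives have a fitted effect of over 50% in size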
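Readout is a homogeneous TR-FRET IP1 immunoassay (Ex 320, Em 665 and 620), where raised cytosolic IP1 lowers signal. Cells were CHO-M1 treated 30 min at 37C with test compounds plus a little lithium; AC50 values came from Hill-equation fitting.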
ALOX12 inhib: blocks human 12-lipoxygenase activity; P18054; purified 12-hLO, xylenol orange hydroperoxide absorbance; Potency, µM (highest dose often 57.1 µM), for inactives: at the highest dose activity change, negative = inhibition, hits mostly inhibitors; hit rate 0.12% among 150,000; note: potency is the fitted concentration of half-maximal effect; nearly all actives have a fitted effect of over 55% in size
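Hydroperoxide formation by human 12-lipoxygenase from 40 uM arachidonic acid was followed colorimetrically via ferric-xylenol orange complex, using the 573/405 nm absorbance ratio. Enzyme concentration was 150 nM, with 30 min reaction at room temperature.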
HPGD inh: inhibitors of human 15-hydroxyprostaglandin dehydrogenase (HPGD); hit rate 4.3% among 150,000; purified HPGD, NADH fluorescence kinetic, PGE2 substrate; AID 894; P15428; Potency, µM, inactives show at the top dose activity change, negative = inhibition, most hits filed as inhibitors; active = well fitted inhibition curve with a large enough effect, not every such curve was filed as active; inconclusive = small, poorly fitted or top-dose-only effect, or another doubt; inactive = no such curve, though single readings can be large or run the other way; note: potency is the fitted concentration of half-maximal effect
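NADH formation kinetics: reaction with 30 uM PGE2 and 1 mM NAD+ (final), 20 nM enzyme, Tris-HCl pH 8 with Tween 20, after 15 min compound preincubation at room temperature. Fluorescence change, last versus first of five reads.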
PNC assembly inh: inhibitors of perinucleolar compartment assembly; PC3M PTB-GFP, PNC prevalence imaging, 16 h; hits give low values; hit rate 3.1% among 140,000; activity change (PNC), negative = inhibition, % at 10 µM; AID 2417;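 active = readout at or below -70, meaning at least 70% loss of cells showing the perinucleolar compartment, a nuclear body marking cancer cells; inconclusive = readout between -30 and a set limit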;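 note: plate controls were DMSO wells for no effect and camptothecin positive control wells for full effect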
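Compounds are pinned in duplicate onto adhered PC3M cells stably expressing GFP-tagged PTB and incubated 16 h at 37 C. Cells are then fixed, nuclei stained with Hoechst, and PNC-positive cells counted.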
ALDH1A1 block: inhibitors of human aldehyde dehydrogenase 1A1; AID 1030; hit rate 7.3% among 220,000; Potency, µM (top dose mostly 75.3 µM), for inactives: top-dose activity, negative = inhibition, actives largely listed as inhibitors; Purified ALDH1A1, NADH fluorescence, propionaldehyde substrate; P00352; active = well fitted inhibition curve with a large enough effect, not every such curve was filed as active; inconclusive = small, poorly fitted or top-dose-only effect, or another doubt; inactive = no such curve, though single readings can be large or run the other way;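 note: potency is the fitted concentration of half-maximal effect; plate controls were no enzyme wells and a reference inhibitor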
Target sequence (P00352 whole entry, looked up): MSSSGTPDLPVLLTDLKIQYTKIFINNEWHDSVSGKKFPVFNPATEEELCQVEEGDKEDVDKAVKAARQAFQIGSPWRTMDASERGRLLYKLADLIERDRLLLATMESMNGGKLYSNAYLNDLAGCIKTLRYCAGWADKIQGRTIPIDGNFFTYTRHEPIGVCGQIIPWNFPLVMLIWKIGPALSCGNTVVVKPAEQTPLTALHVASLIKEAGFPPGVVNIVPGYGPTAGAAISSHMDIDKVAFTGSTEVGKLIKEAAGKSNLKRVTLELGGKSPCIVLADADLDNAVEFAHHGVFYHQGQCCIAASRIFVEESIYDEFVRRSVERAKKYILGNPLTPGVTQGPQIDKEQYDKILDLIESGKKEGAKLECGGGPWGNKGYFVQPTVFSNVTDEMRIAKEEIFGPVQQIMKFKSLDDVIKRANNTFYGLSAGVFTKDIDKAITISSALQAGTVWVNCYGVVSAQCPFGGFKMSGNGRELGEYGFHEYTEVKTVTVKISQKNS
IMPase cell inh: cell-permeable inhibitors of inositol monophosphatase (IMPase); inhibition (IP1 accumulation), % at 46.1 µM; CHO-M1 cells, IP1 accumulation, HTRF TR-FRET ratio; 120,000 tested, under 10 active; active = well fitted curve in the direction sought with a large enough effect in the signal ratio, not every such curve was filed as active; inconclusive = small, poorly fitted or top-dose-only effect, or a change in a side signal; inactive = no such curve, though single readings can be large or run the other way; the % refers to the signal ratio;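 note: cells stimulated with carbachol in lithium chloride buffer; plate controls were DMSO basal wells for no effect and reference inhibitor wells for full effect; higher means more IMPase inhibition seen as more IP1 and lower FRET ratio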
Target sequence (P97697 whole entry, looked up): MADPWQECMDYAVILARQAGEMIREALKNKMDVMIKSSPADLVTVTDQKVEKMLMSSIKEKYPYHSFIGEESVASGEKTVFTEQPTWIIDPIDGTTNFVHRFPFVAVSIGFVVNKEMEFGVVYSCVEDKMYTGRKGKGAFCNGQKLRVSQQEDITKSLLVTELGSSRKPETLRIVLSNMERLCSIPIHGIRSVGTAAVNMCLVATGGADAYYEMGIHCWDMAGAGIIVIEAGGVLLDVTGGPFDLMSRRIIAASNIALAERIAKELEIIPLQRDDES
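CHO-M1 cells (CHO stably expressing M1 receptor), compound up to 46 uM final, stimulated with carbachol (50 uM as added) in buffer with 50mM LiCl, pH 7.4, 30 min at 37C. Cytosolic IP1 read by TR-FRET; AC50 from Hill fits.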
Starred values were filed as active, the others as inactive; ? = inconclusive; . = no result given; [ ] = dose if it differs, or a comment. Unless noted, calls come from the whole dose curve; as a rule, active = well fitted curve in the direction sought with a large enough effect; inconclusive = small, poorly fitted or top-dose-only effect, or another doubt; inactive = no such curve, though single readings can be large; an effect the other way counts as inactive or inconclusive. Unless noted, % is set by controls: 0 for no effect and ±100 for the full control effect.

SMILES | IMPase Li inh | ALOX12 inhib | HPGD inh | PNC assembly inh | ALDH1A1 block | IMPase cell inh
Cc1nc(N2CCOCC2)[nH]c(=O)c1C | -2% | . | . | . | 5% | .
COC(=O)C/C=C\[C@@H](C)[C@@H](/C=N\OC[C@@H](O)[C@H]1O[C@H]2OC(C)(C)O[C@H]2[C@@H]1O)OC | . | . | . | . | -4%[13.5 µM] | .
CCc1ccc(NCCC(=O)c2ccc(Br)cc2)cc1 | . | -4% | . | -28 | -6% | -12
S=c1[nH]nc(COc2ccc3ccccc3c2)o1 | -1% | 0% | -20% | -27 | 3.5µM* | 2
COCCNC(=O)c1ccc(C2SCC(=O)N2Cc2ccco2)cc1 (configuration not stated) | 5% | . | . | . | 10µM* | .
CSCC[C@@H](C(=O)O)N(C)C | -5% | -3%[11.4 µM] | -5% | . | 7%[13.5 µM] | .
COc1ncc2nc(C)c(=O)n(CCc3ccccc3)c2n1 | 6% | . | . | . | ? | .
Cc1ccc(C(=O)Nc2ccccc2C(N)=O)o1 | -8%[38.3 µM] | -7% | -4% | 44 | 3% | 1
Cc1ccccc1OCC(=O)NCC(=O)N/N=C/c1ccc(Br)o1 | -3% | -4% | 0% | -114* | 4% | .
CCc1ccc(N(C)S(=O)(=O)c2ccc3[nH]cc(C(=O)NCCN4CCOCC4)c(=O)c3c2)cc1 | 41%[38.3 µM] | -1% | ? | 16 | 22µM* | -4
COc1ccc(NS(=O)(=O)c2ccc(N3CCCC3)c(NC(=S)Nc3cccc(S(=O)(=O)N(C)C)c3)c2)cc1 | 8% | -13% | 3.2µM* | ? | 3.2µM* | .
COc1cccc(NC(=O)CSc2nc(O)c(C/C=C/c3ccccc3)c(=O)[nH]2)c1 | . | . | . | . | . | -1
CCOC(=O)CNc1nc(C(C)(C)C)nc2c1nnn2Cc1ccccc1Cl | 3%[38.3 µM] | -7% | -21% | ? | ? | 9
COCC(=O)N1CCc2nc(COc3ccccc3)c3c(c2C1)CO[C@@H](C)C3 | 1% | 5%[11.4 µM] | -10% | . | -1%[13.5 µM] | .
Clc1ccc(-c2nnc3sc(-c4ccccn4)nn23)cc1 | 0%[38.3 µM] | -7% | -8% | ? | 14% | 0
CCNc1ncc2nc(-c3ccc(OC)cc3)c(=O)n(-c3ccc(OC)cc3)c2n1 | -20% | 2% | ? | . | ? | .
CC1=C(C(=O)Nc2ccccc2)C(c2sccc2C)n2nnnc2N1 (configuration not stated) | 20%[38.3 µM] | -1% | -14% | 3 | 0.35µM* | -1
COc1ccc(C(C)=O)cc1COC(=O)c1c(C)noc1C | -4%[38.3 µM] | 5% | -21% | -8 | 22µM* | 10
CCCCN(CCCC)C(=S)N/N=C/c1c(C)[nH]n(-c2ccccc2)c1=O | 13%[38.3 µM] | 5% | -29% | 44 | 5µM* | 4
CC(C)Oc1ccc(C(=O)N2CCCc3ccccc32)cc1 | 0%[38.3 µM] | 2% | 22µM* | 22 | ? | 2
CCCc1n[nH]c2c1/C(=N/O)CC(c1ccccc1)C2 (configuration not stated) | 8% | 2% | 7.1µM* | ? | 5% | 0
O=C(O)CCSCc1ccccc1 | -10% | -2%[11.4 µM] | -10% | . | 2%[13.5 µM] | .
CCOC(=O)C1CCCN(c2c(N3CCc4ccccc4C3)c(=O)c2=O)C1 (configuration not stated) | 4%[38.3 µM] | -3% | 28µM* | -24 | ? | -3
O=C(NNC1=NC2(CCCC2)Cc2ccccc21)c1ccncc1 | -8% | . | . | . | ? | .
COc1cc(C)c(CC/C(C)=C/C=C/C(C)=O)c(C)c1C | 26% | . | -18% | . | ? | .
SMILES | IMPase Li inh | ALOX12 inhib | HPGD inh | PNC assembly inh | ALDH1A1 block | IMPase cell inh
CN1CCN(C(=O)/C(=C/c2ccc(F)cc2)c2ccsc2)CC1 | 30% | . | . | . | -9% | .
Cc1[nH][nH]c(=O)c1C(c1ccc(-c2ccc(Cl)c(C(=O)O)c2)o1)c1c(C)[nH][nH]c1=O | 2% | . | . | . | 10µM* | .
Cn1c(/C(C#N)=N/O)nc2ccccc21 | 6% | -2% | -5% | 19 | ? | 5
Cc1ccccc1OCc1n[nH]c(=S)n1Cc1ccccc1 | 21% | -23% | 14µM* | 4 | -13% | .
Cc1nnc(SCC(=O)N2CC(=O)Nc3ccccc32)n1-c1ccccc1 | -8%[38.3 µM] | -3% | -11% | 10 | -5% | 5
Cc1c(C(=O)N2CCCCC2C)sc2ncnc(N3CCc4ccccc4C3)c12 (configuration not stated) | 3% | . | . | . | 7.9µM* | .
NNC(=O)c1ccc(Oc2cc(Cl)cc(Cl)c2)o1 | . | . | . | . | 0.16µM* | .
CN(C)c1ccnc(-c2ccccc2C(F)(F)F)n1 | -3% | -7% | -4% | . | 7% | .
CCNC(=O)[C@H]1O[C@@H](n2cnc3c(N)nc(NCCc4ccc(CCC(=O)O)cc4)nc32)[C@H](O)[C@H]1O | 5% | . | -22% | . | -10% | .
CC1(c2ccccc2)NC(=S)N2C1NC(=S)N2c1ccccc1 (configuration not stated) | 12%[38.3 µM] | -8% | -2% | ? | 32µM* | -4
O=C1CSC(c2cccs2)N1c1ccccc1 (configuration not stated) | -7%[38.3 µM] | 1% | -7% | 9 | -1% | 3
COc1ccc(OCC(O)CN2C(=O)c3ccccc3S2(=O)=O)cc1 (configuration not stated) | -18%[38.3 µM] | 0% | -12% | -83* | ? | 2
COc1ccc(OC)c(CCNC(=O)Cn2sc3nc(C)cc(C)c3c2=O)c1 | 26%[38.3 µM] | ? | 1.4µM* | -9 | 2.5µM* | 7
CCCCC/C=C\C\C=C/C=C/C=C/[C@@H](SCC(NC(C)=O)C(=O)O)[C@@H](O)CCCC(=O)O (some centres not stated) | -1% | 6% | -4% | . | 7% | .
N#Cc1c(NC(=O)C2CC=CCC2C(=O)O)sc2c1CCCCCC2 (configuration not stated) | -10% | -4% | 18µM* | ? | ? | .
Cc1ccc(C2=C(Cl)C(=O)C(c3ccc(C)cc3)=C(Cl)C2=O)cc1 | -2% | -7%[11.4 µM] | 2.2µM* | . | -3%[13.5 µM] | .
COc1ccccc1CNC(=O)C[n+]1ccccc1 | 42%[38.3 µM] | -2% | 2% | 6 | -12% | 10
COc1ccc(-c2nc3c4ccccc4[nH]c(=O)n3n2)cc1 | -1%[38.3 µM] | -10% | -29% | 1 | ? | 7
Cc1ccc(C2=NC(C)(C)N=C2SCC(=O)Nc2ccc(Cl)cc2)cc1 | 46%[38.3 µM] | -18% | -24% | 34 | 22µM* | 1

Bioassay records as filed in PubChem.
